High-throughput results: PubChem BioAssay, Broad Institute
PD-1 reverse act: activators reversing PD-1 mediated T-cell inhibition, primary screen, luminescence, primary human CD4 T cells, PD-L1 beads | CellTiter-Glo 96 h | AID 2316, 2010 | 29,000 tested, under 10 active | activation, % (concentration not given with the values); call rule not given here;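 further: 0% = median vehicle wells and 100% = positive control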
STK33 inh: STK33 kinase inhibitors, primary screen, biochemical, luminescence, ADP-Glo, MBP substrate; Serine/threonine-protein kinase 33 (Homo sapiens), Q9BYT3; inhibition, % at 12.5 µM; 27,000 tested, 0.44% active; in the data active means inhibition above about 20%; inconclusive means no clear call, values can overlap the other calls
Target sequence (Q9BYT3 whole entry, looked up): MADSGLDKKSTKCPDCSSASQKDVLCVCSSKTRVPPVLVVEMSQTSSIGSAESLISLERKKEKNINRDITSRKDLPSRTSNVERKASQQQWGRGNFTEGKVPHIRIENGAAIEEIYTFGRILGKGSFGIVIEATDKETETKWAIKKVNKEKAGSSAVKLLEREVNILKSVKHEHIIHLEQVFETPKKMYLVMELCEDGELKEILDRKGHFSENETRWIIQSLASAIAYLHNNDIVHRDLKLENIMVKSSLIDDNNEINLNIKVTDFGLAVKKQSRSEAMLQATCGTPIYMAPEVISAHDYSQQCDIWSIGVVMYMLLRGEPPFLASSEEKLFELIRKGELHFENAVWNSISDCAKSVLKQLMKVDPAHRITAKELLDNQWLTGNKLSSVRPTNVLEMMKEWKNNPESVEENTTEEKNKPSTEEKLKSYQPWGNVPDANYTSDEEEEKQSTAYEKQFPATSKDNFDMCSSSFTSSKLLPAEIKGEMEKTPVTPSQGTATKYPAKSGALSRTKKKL
NOMO-1 viab: NOMO-1 AML cell viability reduction, primary screen, STK33 inhibitor project, CellTiter-Glo luminescence; NOMO-1 AML viability, 72 h; 37,000 tested, 7.5% active; inhibition, % (test concentration not listed); in the data active means inhibition above about 80%; inconclusive means no clear call, values can overlap the other calls
Starred values were filed as active, the others as inactive; ? = inconclusive; / = no result given. Many of the other results were omitted from the sample, so hits are more common in it than they were.

SMILES | PD-1 reverse act | STK33 inh | NOMO-1 viab
Cc1ccc(NC(=O)CCCN2C(=O)c3ccccc3C2=O)c([N+](=O)[O-])c1 | 3 | 2 | -1
COc1ccc(S(=O)(=O)Nc2ccc3c(c2)CC(=O)N([C@H](C)CO)C[C@H](C)[C@H](CN(C)Cc2ccc(Cl)c(Cl)c2)O3)cc1 | / | -12 | 98*
Cc1sc(NC(=O)COc2ccc3c(C)cc(=O)oc3c2)c(C#N)c1C | / | 1 | 11
COC(=O)COc1ccc(NC(=O)c2ccc(OC)c([N+](=O)[O-])c2)cc1 | -7 | 1 | 121*
Cc1cc(=O)[nH]c(Nc2nc(C)c3cccc(C)c3n2)n1 | -8 | -1 | 130*
COC(=O)c1sc(SCCOC(=O)c2ccccc2Cl)c2c1CC(C)(C)CC2=O | 1 | / | 6
COc1ccc(CN(C)C[C@@H]2Oc3ccc(NC(=O)Nc4ccc(OC)cc4)cc3C(=O)N([C@@H](C)CO)C[C@H]2C)cc1 | / | / | -12
Cc1noc(C)c1S(=O)(=O)Nc1ccc2c(c1)C(=O)N([C@H](C)CO)C[C@H](C)[C@@H](CN(C)Cc1ccc(C(=O)Nc3ccccc3N)cc1)OCCCC[C@@H](C)O2 | -1 | / | 127*
O=c1cc(-c2ccccc2)n(-c2ccccc2)cn1 | -5 | -5 | 101*
C[C@H]1CN([C@@H](C)CO)C(=O)Cc2cc(NC(=O)Nc3ccc(F)cc3)ccc2O[C@@H]1CN(C)Cc1ccc(Oc2ccccc2)cc1 | 1 | / | 107*
COC(=O)c1c(-c2ccc(F)cc2)csc1NC(=O)CSc1ncnc2sc3c(c12)CCC3 | -1 | 2 | 52
Cc1c(Cl)ccc2c(C(=O)NCCCn3cc(Br)cn3)cc(-c3ccncc3)nc12 | / | 10 | 6
C=CCN1CCc2c(cc(O)c(O)c2Br)[C@@H](c2ccccc2)C1 | / | -7 | 109*
CC(=O)C1C(=O)[C@@H]2[C@H]3c4c[nH]c5cccc(c45)C[C@H]3C(C)(C)N2C1=O (stereo not given in full) | -14 | -1 | 131*
COc1cc(/C=C/C=O)cc(OC)c1O | / | 5 | /
CCCCCCCCCC(O)CC(O)CC(O)CC1CC=CC(=O)O1 (stereo not given) | -2 | -2 | 115*
CCc1ccc(CCC(=O)Nc2ccc(Cl)cc2Cl)o1 | -3 | -2 | 48
C[C@@H]1CN([C@H](C)CO)C(=O)c2cc(NC(=O)Nc3cccc4ccccc34)ccc2O[C@H]1CN(C)Cc1ccc(C(=O)Nc2ccccc2N)cc1 | -2 | / | 27
C[C@H](CO)N1C[C@H](C)[C@H](CN(C)CC2CCCCC2)Oc2ccc(NS(=O)(=O)c3ccc(F)cc3)cc2CC1=O | / | -4 | 104*
Cc1sc2ncnc(NCCOCCO)c2c1C | 1 | -5 | 13
CCc1cccc(C)c1NC(=O)COc1ccc(NC(C)=O)cc1 | -1 | -8 | -3
O=C(O)CCSc1nc2ccccc2s1 | / | 0 | 17
N#CC1=C(N)S[C@H](C(=O)c2ccccc2)[C@H]1c1ccc(Br)c(F)c1 | 0 | / | ?
O=C(CSc1nnc(-c2ccccc2)n1-c1ccccc1)Nc1cccc(Br)c1 | / | 13 | ?
Cc1ccc(S(=O)(=O)NCC(=O)Nc2ccc(F)cc2F)cc1 | 2 | -6 | 13
SMILES | PD-1 reverse act | STK33 inh | NOMO-1 viab
CCn1c2ccccc2c2cc(NC(=O)CN(C)S(=O)(=O)c3ccc(Cl)cc3)ccc21 | 0 | -2 | 15
Cc1cc(NC(=O)C(C)n2cc([N+](=O)[O-])cn2)ccc1Br (stereo not given) | / | -4 | 26
CN1CCc2cc3c(cc2C2OC(O)c4c(ccc5c4OCO5)C21)OCO3 (stereo not given) | 1 | 6 | 14
CS(=O)(=O)N(CC(=O)Nc1c(F)cccc1F)c1ccc(Br)cc1 | 2 | -1 | 22
COc1ccc(-c2cc(=O)[nH]c(SCC(=O)Nc3ccc(Oc4ccccc4)cc3)n2)cc1 | 1 | -1 | 13
COc1cccc2c1C(=O)c1c(O)c3c(c(O)c1C2=O)C[C@@](O)(C(=O)CO)C[C@@H]3OC1CC(N)C(O)C(C)O1 (stereo not given in full) | -24 | 6 | 98*
CC(C)=C1C[C@@]2(CO)C(=CC1=O)CC[C@@H](O)[C@@H]2C | 0 | -1 | 5
Cc1cc2c(c(=O)n1CC1CCCO1)C(c1cccs1)C(C#N)=C(N)O2 (stereo not given) | 0 | / | 11
CC(=O)Nc1cccc(NC(=S)NCc2ccco2)c1 | -1 | 9 | -11
Brc1cccc(Nc2ncnc3cc4nc[nH]c4cc23)c1 | 4 | 6 | 27
CC1(C)Cc2nc3sc4c(SCC(=O)NCc5ccccc5)ncnc4c3cc2CO1 | -7 | 1 | 119*
C[C@@H]1CN([C@H](C)CO)C(=O)c2cccc(NC(=O)Nc3ccc(C(F)(F)F)cc3)c2O[C@H]1CN(C)CC1CCCCC1 | -8 | / | ?
C=CCN1C(C(=O)c2ccccc2)=C(OC(=O)c2ccccc2)c2ccccc2S1(=O)=O | -6 | / | 108*
CC(C)NC(=O)Nc1ccc2c(c1)C(=O)N([C@@H](C)CO)C[C@@H](C)[C@@H](CN(C)Cc1ccncc1)O2 | 0 | -1 | 8
C[C@@H]1CN([C@H](C)CO)C(=O)c2cc(NC(=O)NC3CCCCC3)ccc2O[C@H]1CN(C)Cc1ccncc1 | 0 | 1 | 8
Cc1ccc2oc(-c3ccc(Cl)c(NC(=O)COc4ccc(Br)cc4)c3)nc2c1 | / | 0 | 56
CCOC(=O)c1c(NC(=O)CN2CCOCC2)sc(C(C)=O)c1C | / | 2 | 29
C[C@H](CO)N1C[C@H](C)[C@@H](CN(C)Cc2ccc3c(c2)OCO3)Oc2ccc(NC(=O)CCCCCC(=O)Nc3ccccc3N)cc2C1=O | 1 | / | -19
C[C@@H]1CN([C@H](C)CO)C(=O)Cc2cc(NS(=O)(=O)c3ccc(F)cc3)ccc2O[C@@H]1CN(C)Cc1ccc(C(F)(F)F)cc1 | -6 | 9 | 111*
C[C@H](CO)N1C[C@H](C)[C@@H](CN(C)S(=O)(=O)c2ccc(Cl)cc2)Oc2c(NC(=O)CCCCCC(=O)Nc3ccccc3N)cccc2C1=O | 0 | / | 88*
C=C[C@@]1(C)C[C@@]2(OC[C@@]3(C)O[C@@H]23)Oc2c1c(=O)oc1cccc(C)c21 | -1 | 2 | 7
C=C1C(=O)O[C@@H]2[C@H]3C(=C)[C@@H](O[C@@H]4O[C@H](CO)[C@@H](OC(=O)/C=C/c5ccc(O)c(O)c5)[C@H](O)[C@H]4O)C[C@H]3C(=C)C[C@@H](O)[C@@H]12 | / | 7 | /
CCOC(=O)c1cccc(NC(=O)CSc2nc3ccccc3[nH]2)c1 | / | 4 | 51
Cc1noc(C)c1S(=O)(=O)Nc1ccc2c(c1)CC(=O)N([C@@H](C)CO)C[C@H](C)[C@@H](CN(C)Cc1ccc(C(F)(F)F)cc1)O2 | / | 6 | 65
Cc1ccc(S(=O)(=O)N(C)C[C@@H]2Oc3c(NC(=O)CCCCCC(=O)Nc4ccccc4N)cccc3C(=O)N([C@H](C)CO)C[C@@H]2C)cc1 | 0 | / | 111*
C[C@H]1CN([C@@H](C)CO)C(=O)c2cccc(N(C)C)c2O[C@H]1CN(C)Cc1ccc(C(=O)Nc2ccccc2N)cc1 | -1 | / | 126*
